Conditions in all cases: mRNA level, 48 h; actives raise or lower the signal
Read-out in assay [1]: Insulin-like growth factor-binding protein 1 (IGFBP1), IGFBP1 (gene 3484)
Kind of assay: LTEA_HepaRG_IGFBP1: Life Technologies and Expression Analysis (LTEA) Assay for Insulin-like growth factor-binding protein 1 (IGFBP1) using HepaRG (AID 2283508). A digest of the protocol:
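Read-out is qRT-PCR transcript level normalized to three housekeeping genes, fitted in both directions against 0.5% DMSO. Differentiated HepaRG cells received eight half-log concentrations (top 100 uM) in duplicate for 48 h in serum-free induction medium.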

Read-out in assay [2]: Interleukin 6 (IL6), IL6 (gene 3569)
In words: LTEA_HepaRG_IL6: Life Technologies and Expression Analysis (LTEA) Assay for Interleukin 6 (IL6) using HepaRG (AID 2283509). A digest of the protocol:
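Changes in IL6 mRNA, up or down relative to 0.5% DMSO controls, were derived from concentration-response curves in human HepaRG cells treated for 48 h at up to 100 uM, with ACTB, GAPDH and POLR2A as normalizers.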

Read-out in assay [3]: Interleukin 6 Receptor (IL6R), IL6R (gene 3570)
Kind of assay: LTEA_HepaRG_IL6R: Life Technologies and Expression Analysis (LTEA) Assay for Interleukin 6 Receptor (IL6R) using HepaRG (AID 2283510).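 As to AC50: differentiated human HepaRG liver cells in serum-free induction medium; TaqMan qRT-PCR signal normalized to ACTB GAPDH and POLR2A housekeeping genes.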 A digest of the protocol:
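IL6R transcript level by qRT-PCR after 48 h chemical exposure (8-point, half-log, max 100 uM, 0.5% DMSO vehicle) of HepaRG cells in serum-free induction medium. Normalized to three housekeeping genes; curves fitted in both directions relative to DMSO.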

Read-out in assay [4]: Keratin 19 (KRT19), KRT19 (gene 3880)
Kind of assay: LTEA_HepaRG_KRT19: Life Technologies and Expression Analysis (LTEA) Assay for Keratin 19 (KRT19) using HepaRG (AID 2283512). Summed up:
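KRT19 transcript measured by TaqMan qRT-PCR, referenced to three housekeeping genes, after HepaRG cells received test chemicals for 48 h. Eight half-log concentrations, top 100 uM, 0.5% DMSO vehicle; increases and decreases both fitted.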

Read-out in assay [5]: JUN Transcription Factor, JUN (gene 3725)
In words: LTEA_HepaRG_JUN: Life Technologies and Expression Analysis (LTEA) Assay for JUN Transcription Factor using HepaRG (AID 2283513). Summed up:
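mRNA measured by TaqMan qRT-PCR after 48 h chemical exposure of HepaRG cultures; normalization to three housekeeping genes. Duplicate eight-point half-log curves from 100 uM in 0.5% DMSO; gain or loss fitted against DMSO baseline.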

Read-out in assay [6]: MicroRNA 122 (MIR122), gene 406906
Kind of assay: LTEA_HepaRG_MIR122: Life Technologies and Expression Analysis (LTEA) Assay for MicroRNA 122 (MIR122) using HepaRG (AID 2283516). Also: the transcript read is the microRNA miR-122. Summed up:
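Expression measured by microfluidic qRT-PCR with three housekeeping genes for normalisation, after 48 h treatment of HepaRG cultures. Eight concentrations (top 100 uM, half-log steps, 0.5% DMSO vehicle) in duplicate; gain or loss fitted relative to vehicle.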

Read-out in assay [7]: matrix metalloproteinase-10 (MMP10), MMP10 (gene 4319)
Kind of assay: LTEA_HepaRG_MMP10: Life Technologies and Expression Analysis (LTEA) Assay for matrix metalloproteinase-10 (MMP10) using HepaRG (AID 2283517). A digest of the protocol: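 In differentiated HepaRG cultures kept in 0.5% DMSO, test chemicals act for 48 h over an eight-point range with a top dose of 100 uM. Expression is then quantified by TaqMan RT-PCR against ACTB, GAPDH and POLR2A.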

Read-out in a further assay: MYC, MYC (gene 4609)
In words: LTEA_HepaRG_MYC: Life Technologies and Expression Analysis (LTEA) Assay for MYC using HepaRG (AID 2283518). Summed up:
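MYC transcript changes, up or down relative to 0.5% DMSO, from TaqMan qRT-PCR normalized to three housekeeping genes. Human HepaRG cultures received chemicals for 48 h at eight half-log concentrations up to 100 uM, in duplicate.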

Read-out in assay [8]: matrix metalloproteinase-3 (MMP3), MMP3 (gene 4314)
Kind of assay: LTEA_HepaRG_MMP3: Life Technologies and Expression Analysis (LTEA) Assay for matrix metalloproteinase-3 (MMP3) using HepaRG (AID 2283519). A digest of the protocol:
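Human liver HepaRG cultures received chemicals (top concentration 100 uM, 0.5% DMSO) for 48 h in duplicate. MMP3 mRNA induction or loss was then assessed via TaqMan qRT-PCR with housekeeping-gene normalisation.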

Read-out in assay [9]: Paternally Expressed 10 (PEG10), PEG10 (gene 23089)
Kind of assay: LTEA_HepaRG_PEG10: Life Technologies and Expression Analysis (LTEA) Assay for Paternally Expressed 10 (PEG10) using HepaRG (AID 2283520).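 As to AC50: PEG10 transcript by qRT-PCR normalised to ACTB GAPDH and POLR2A.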 A digest of the protocol: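 PEG10 transcript measured by Fluidigm qRT-PCR, normalized to three housekeeping genes, in HepaRG cells treated 48 h (highest 100 uM, half-log steps, 0.5% DMSO vehicle). Cells plated 48 h before switching to serum-free induction medium.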

Read-out in assay [10]: Protein phosphatase 2A (PPP2R4), PTPA (gene 5524)
In words: LTEA_HepaRG_PPP2R4: Life Technologies and Expression Analysis (LTEA) Assay for Protein phosphatase 2A (PPP2R4) using HepaRG (AID 2283522). Summed up:
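Expression was quantified by Fluidigm qRT-PCR normalised to three housekeeping genes after 48 h treatment. Human HepaRG cells received an 8-point series from 100 µM downward by half-logs, in duplicate with 0.5% DMSO vehicle and 1 mM phenobarbital as induction control.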

Read-out in assay [11]: Phosphatase and tensin (PTEN), PTEN (gene 5728)
Kind of assay: LTEA_HepaRG_PTEN: Life Technologies and Expression Analysis (LTEA) Assay for Phosphatase and tensin (PTEN) using HepaRG (AID 2283523). A digest of the protocol: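 Expression of PTEN is quantified in the human liver line HepaRG following two days of dosing (top concentration 100 uM, half-log dilutions, 0.5% DMSO). Values derive from bidirectional curve fitting relative to DMSO controls.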

Read-out in assay [12]: solute carrier (SLC22A1), SLC22A1 (gene 6580)
Kind of assay: LTEA_HepaRG_SLC22A1: Life Technologies and Expression Analysis (LTEA) Assay for solute carrier (SLC22A1) using HepaRG (AID 2283524).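 As to AC50: differentiated human HepaRG liver cells in serum-free induction medium; TaqMan qRT-PCR normalized to ACTB GAPDH and POLR2A housekeeping genes.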 A digest of the protocol: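 Transcript induction or suppression of SLC22A1 in human HepaRG cultures is scored after 48 h chemical treatment, with DMSO (0.5%) as baseline for bidirectional fitting. Concentrations span eight half-log points topping at 100 uM.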

Read-out in assay [13]: Pyruvate Dehydrogenase Kinase 4 (PDK4), PDK4 (gene 5166)
Kind of assay: LTEA_HepaRG_PDK4: Life Technologies and Expression Analysis (LTEA) Assay for Pyruvate Dehydrogenase Kinase 4 (PDK4) using HepaRG (AID 2283525). Summed up: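 Eight-point, half-log concentration series (max 100 uM, 0.5% DMSO) applied to differentiated HepaRG cells for 48 h in duplicate. Endpoint: PDK4 mRNA induction or repression by qRT-PCR against DMSO baseline.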

Read-out in assay [14]: NAD(P)H dehydrogenase [quinone] 1 (NQO1), NQO1 (gene 1728)
In words: LTEA_HepaRG_NQO1: Life Technologies and Expression Analysis (LTEA) Assay for NAD(P)H dehydrogenase [quinone] 1 (NQO1) using HepaRG (AID 2283526). A digest of the protocol: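 NQO1 transcript induction or loss measured by TaqMan qRT-PCR, referenced to three housekeeping genes and fitted bidirectionally against 0.5% DMSO. HepaRG cultures exposed 48 h, duplicate, eight-point half-log series, top 100 uM.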

Read-out in assay [15]: Nuclear factor erythroid 2-related factor 2 (Homo sapiens) (UniProt Q16236)
In words: LTEA_HepaRG_NFE2L2: Life Technologies and Expression Analysis (LTEA) Assay for Nuclear factor erythroid 2-related factor 2 (NFE2L2) Transcription Factor using HepaRG (AID 2283527).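 As to outcome: TaqMan qRT-PCR transcript level normalised to ACTB GAPDH and POLR2A housekeeping genes.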 A digest of the protocol:
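Human liver HepaRG line treated in duplicate for 48 h with an eight-point series topping at 100 uM. Gene expression of NFE2L2 by qRT-PCR, bidirectionally fitted against the vehicle control.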

Read-out in assay [16]: Potassium channel subfamily K member 1 (KCNK1), KCNK1 (gene 3775)
In words: LTEA_HepaRG_KCNK1: Life Technologies and Expression Analysis (LTEA) Assay for Potassium channel subfamily K member 1 (KCNK1) using HepaRG (AID 2283511). A digest of the protocol:
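Human HepaRG cultures receive test chemicals for 48 h in 0.5% DMSO, top concentration 100 uM with half-log dilutions. Induction or suppression of KCNK1 mRNA relative to DMSO is derived by bidirectional fitting of qRT-PCR data.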

Read-out in assay [17]: Lipoprotein lipase (LPL), LPL (gene 4023)
In words: LTEA_HepaRG_LPL: Life Technologies and Expression Analysis (LTEA) Assay for Lipoprotein lipase (LPL) using HepaRG (AID 2283515). Summed up: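 Concentration-response testing used half-log steps from 100 uM in 0.5% DMSO on human HepaRG cells, 48 h, duplicate wells. Phenobarbital 1 mM served as induction control; LPL mRNA was normalized to ACTB, GAPDH, POLR2A.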

Calls of active or inactive are those of the source. The calls were made as follows: active = hit-call score of the fitted dose curve at least 0.9, where 1 is the maximum; inactive = score below 0.9.

Nuclear factor erythroid 2-related factor 2 (Homo sapiens), sequence (Q16236 whole entry, looked up): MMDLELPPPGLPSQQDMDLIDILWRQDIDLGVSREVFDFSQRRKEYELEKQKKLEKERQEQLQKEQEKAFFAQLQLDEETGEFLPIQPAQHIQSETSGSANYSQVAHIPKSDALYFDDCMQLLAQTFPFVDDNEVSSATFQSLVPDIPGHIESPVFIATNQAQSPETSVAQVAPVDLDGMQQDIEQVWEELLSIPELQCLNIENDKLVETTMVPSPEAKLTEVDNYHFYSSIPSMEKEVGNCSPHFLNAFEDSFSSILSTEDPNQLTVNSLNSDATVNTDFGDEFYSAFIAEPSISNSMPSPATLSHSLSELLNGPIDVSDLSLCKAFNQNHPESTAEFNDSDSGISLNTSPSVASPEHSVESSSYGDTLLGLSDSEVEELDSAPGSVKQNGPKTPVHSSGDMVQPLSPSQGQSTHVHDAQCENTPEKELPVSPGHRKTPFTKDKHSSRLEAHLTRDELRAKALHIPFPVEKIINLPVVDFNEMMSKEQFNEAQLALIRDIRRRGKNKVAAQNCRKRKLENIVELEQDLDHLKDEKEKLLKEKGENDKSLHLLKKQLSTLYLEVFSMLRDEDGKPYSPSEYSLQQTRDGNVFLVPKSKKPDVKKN

The term AC50 denotes the midpoint of the concentration-response curve, whichever way the signal moves. For `CCOP(=S)(OCC)Oc1ccc([N+](=O)[O-])cc1`, the compound was classed as inactive in [1], in [2], in assay [4], in assay [5], in assay [6] and in assay [7]. In addition, the outcome was “inactive” in the assay with MYC, MYC (gene 4609); “inactive” in assay [8]; “inactive” in assay [9]; “inactive” in assay [10]; “inactive” in assay [11]; “inactive” in assay [12]. Moreover, the result in [13], in assay [14] and in assay [15] was inactive. For the same compound, the concentration at half-maximal activity (AC50) in assay [3] is 1.48 µM (active).
In the case of `C=C(C)[C@H]1Cc2c(ccc3c2O[C@@H]2COc4cc(OC)c(OC)cc4[C@@H]2C3=O)O1`, the AC50 in assay [1] was 2.9 µM (active); in assay [2] it was 1.44 µM (active); in assay [16], 16.6 µM (active); in assay [4], 0.654 µM (active); in [5] it was 17.8 µM (active); in assay [6], 1.32 µM (active). The half-maximal activity concentration (AC50) is 17.7 µM (active) in assay [7]; 6.64 µM (active) with MYC, MYC (gene 4609); 14.3 µM (active) in assay [8]; 0.173 µM (active) in assay [9]; 50 µM (active) in [10]; 1.95 µM (active) in assay [12]. Further, the AC50 was 13.2 µM (active) in assay [13] and 7.62 µM (active) in assay [15]. The compound was classed as inactive in assay [3], in [11] and in assay [14].
`CCc1cccc(C)c1N(C(=O)CCl)C(C)COC` (centres undefined): the outcome in assay [1], in assay [2], in assay [3], in assay [16], in assay [4] and in assay [5] was inactive. For the same compound, the outcome in assay [17], in assay [6], in assay [7], in assay [8], in [9] and in assay [10] was inactive. The outcome in assay [11], in assay [12], in assay [13], in [14] and in assay [15] was inactive.
Take `Nc1c(Cl)cc([N+](=O)[O-])cc1Cl`: the AC50 was 23.7 µM (active) in assay [1]; 28.2 µM (active) in [3]; 6.97 µM (active) in assay [4]; 50 µM (active) in assay [6]; 12.3 µM (active) in the assay with MYC, MYC (gene 4609); 36.7 µM (active) in assay [9]. Besides, the half-maximal activity concentration (AC50) was 50 µM (active) in assay [10], 4.24 µM (active) in assay [11], 60.8 µM (active) in assay [12] and 50 µM (active) in [13]. In addition, the compound was called inactive in [2], in assay [16], in [5], in assay [7], in [8] and in assay [14]. For the same compound, in assay [15], the compound was called inactive.
Regarding `O=[N+]([O-])c1cc(C(F)(F)F)c(Cl)c([N+](=O)[O-])c1Nc1ncc(C(F)(F)F)cc1Cl`, the half-maximal activity concentration (AC50) in [1] is 42.6 µM (active); in assay [2] it was 73.9 µM (active); in [3], 50 µM (active); in [4], 26.2 µM (active); in assay [17], 74.1 µM (active); in assay [6], 15.8 µM (active). In addition, the concentration at half-maximal activity (AC50) in assay [7] is 24.8 µM (active); in [8], 25 µM (active); in assay [9], 49.2 µM (active); in [10] it was 65.2 µM (active); in [11], 59.8 µM (active); in assay [12], 17.8 µM (active). Moreover, the AC50 in [13] is 34 µM (active). For the same compound, the outcome was “inactive” in [16]; “inactive” in assay [5]; “inactive” with MYC, MYC (gene 4609); “inactive” in assay [14]; “inactive” in [15].
In the case of `CCOC(=O)COc1cc(-c2nn(C)c(OC(F)F)c2Cl)c(F)cc1Cl`, the compound was called inactive in assay [1], in [2], in assay [3], in assay [16], in assay [4] and in [5]. The outcome in assay [6] was “inactive”; in [7] it was “inactive”; in the assay with MYC, MYC (gene 4609) it was “inactive”; in assay [8] it was “inactive”; in [9] it was “inactive”; in assay [10] it was “inactive”. Further, the result in assay [11], in assay [12], in assay [13], in assay [14] and in assay [15] was inactive.
Regarding `CCOP(=S)(Oc1cnc(C(C)(C)C)nc1)OC(C)C` (centres undefined), the result in assay [1], in [2], in [16], in assay [4], in [5] and in assay [6] was inactive. Moreover, the outcome in assay [7] was “inactive”; with MYC, MYC (gene 4609) it was “inactive”; in [8], “inactive”; in [10], “inactive”; in assay [11], “inactive”; in assay [12] it was “inactive”. For the same compound, the result in assay [14] and in assay [15] was inactive. Further, the AC50 is 25.1 µM (active) in [3], 13.3 µM (active) in assay [9] and 1.35 µM (active) in assay [13].

(Values after PubChem BioAssay (EPA / NIEHS).)
